Bioassay records (PubChem)
Many of the other results were omitted from the sample, so hits are more common in it than they were.
LmPK inh: inhibitors of Leishmania mexicana pyruvate kinase | Q27686 | purified LmPK, Kinase-Glo ATP luminescence, 1 h | Potency, µM (series often up to 57.5 µM), without a hit: at the highest dose activity change, negative = inhibition, usual class: inhibitors | hit rate 0.37% among 290,000; also: potency is read from the fitted curve at half-maximal effect; % is scaled to controls: 0 for no effect and ±100 for the full control effect
Target sequence (Q27686 whole entry, looked up): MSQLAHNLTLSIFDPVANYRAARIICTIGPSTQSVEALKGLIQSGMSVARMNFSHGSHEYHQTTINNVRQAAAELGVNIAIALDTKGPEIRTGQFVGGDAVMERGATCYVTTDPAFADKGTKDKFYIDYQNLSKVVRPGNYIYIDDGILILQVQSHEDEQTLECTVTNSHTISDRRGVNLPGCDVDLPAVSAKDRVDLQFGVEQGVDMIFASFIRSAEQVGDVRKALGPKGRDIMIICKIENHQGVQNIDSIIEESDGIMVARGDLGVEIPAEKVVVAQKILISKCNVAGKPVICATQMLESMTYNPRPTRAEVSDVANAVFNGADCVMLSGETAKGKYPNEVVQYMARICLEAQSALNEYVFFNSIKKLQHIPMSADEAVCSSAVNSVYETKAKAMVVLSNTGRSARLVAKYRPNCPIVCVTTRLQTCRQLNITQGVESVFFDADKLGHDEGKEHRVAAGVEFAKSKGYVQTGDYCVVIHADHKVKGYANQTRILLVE
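Screened at intermediate enzyme activity to detect both inhibitors and activators: LmPK at 0.1 nM, with a 0.5 nM enzyme column as activation reference. PEP 0.5 mM, ADP 0.1 mM; ATP detected by luminescence after 1 h.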
TbPYK inhibitor: blocks Trypanosoma brucei pyruvate kinase; Q57TT1; TbPYK enzyme, Kinase-Glo Plus ATP luminescence, 45 min; Potency, µM (doses to about 76.8 µM), for the others: at the highest dose activity, negative = inhibition, usual class: inhibitors; hit rate 0.12% among 410,000; AID 624173; also: potency is read from the fitted curve at half-maximal effect; % is scaled to controls: 0 for no effect and ±100 for the full control effect; nearly all actives have a fitted effect of over 50% in size
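TbPYK + substrate in 50 mM TEA pH 7.2, 100 mM KCl, 10 mM MgCl2, 0.05% BSA, 0.01% Tween-20; cpd pinned; ADP 130 uM final; 45 min RT; Kinase-Glo Plus 10 min; luminescence endpoint.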
CHX counter: affects cycloheximide protein synthesis inhibition readout, counter-screen. cell reporter, cycloheximide protein synthesis inhibition counterscreen. max response, %. hit rate 12% among 300,000; in the data active = max response mostly above about 13%, no sharp cut-off; inactive = mostly below about 14%; also: read at 38.3 µM for the half of the compounds with a filed dose; 0% is about no effect
Shiga toxin inh: blocks Shiga toxin action in Vero cells; Vero cells, Shiga toxin protein synthesis inhibition reporter; inhibition, % at 38.7 µM; hit rate 9.2% among 290,000; AID 2315; in the data active = inhibition mostly above about 28%, no sharp cut-off; inactive = mostly below about 43%; also: 0% is about no effect
NS1 inh: inhibitors of influenza NS1 protein function; Potency, µM (series often up to 46.1 µM), for the others: at the highest dose activity, positive = more growth; AID 2326; hit rate 0.4% among 270,000; calls by dose curve; also: potency is read from the fitted curve at half-maximal effect; actives are rising curves; nearly all actives have a fitted effect of over 50% in size
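Read-out: OD600 growth recovery of NS1-expressing budding yeast. Cells grown overnight at 30C in -URA glucose medium, washed, resuspended and diluted 1:100 in 2% galactose assay medium, pH 6.0. Same strain lacking NS1 served as positive control.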
SARS PLP yeast: SARS-CoV PLP inhibition in yeast; S. cerevisiae expressing SARS-CoV PLpro, growth rescue; Potency, µM (titrated, usually from 32.9 µM), inactives show at the top dose activity, positive = growth rescue, hits mostly activators; hit rate 0.19% among 330,000; AID 485353; calls by dose curve; also: potency is read from the fitted curve at half-maximal effect; 0% is about no effect; nearly all actives have a fitted effect of over 55% in size
* marks the source's active call; other numbers are inactive results; [ ] = remark or other dose. Unless noted, calls follow the shape of the dose curve; as a rule, active = well fitted curve in the direction sought with a large enough effect; inconclusive = small, poorly fitted or top-dose-only effect, or another doubt; inactive = no such curve, though single readings can be large; an effect the other way counts as inactive or inconclusive.

Screening CCOc1ccc(Nc2nc(N)nc(CCl)n2)cc1 returned LmPK inh -21%, TbPYK inhibitor -7%, CHX counter 43*, Shiga toxin inh 59*, NS1 inh 5% and SARS PLP yeast -1%.
For O=C(NCc1cccnc1)C(=O)c1c[nH]c2ccccc12 the results were LmPK inh -4%, TbPYK inhibitor -1%, CHX counter -3, Shiga toxin inh -3, NS1 inh -7% and SARS PLP yeast 4%.
`CCn1nccc1C(=O)Nc1ccc(C)c(C)c1` gave LmPK inh -22%, TbPYK inhibitor 1%, CHX counter 34*, Shiga toxin inh 62*, NS1 inh -1% and SARS PLP yeast -8%.
`Cc1cccc(-n2c(=O)c3c(c4cc(C)ccc4n3C)n(CC(=O)NCC3CCCO3)c2=O)c1` (centres undefined) gave TbPYK inhibitor -4%.
`COc1cccc(C(=O)NNC2=C(C(=O)C(F)(F)F)CCC2)c1` gave LmPK inh -4%, TbPYK inhibitor -2%, CHX counter 41*, Shiga toxin inh 68*, NS1 inh -7% and SARS PLP yeast -1%.
`O=C(Nc1ccc2c(c1)CCC2)c1c(F)cccc1Cl` gave LmPK inh -2%, TbPYK inhibitor 3%, CHX counter 54*, Shiga toxin inh 112* and SARS PLP yeast 3%.
`CCCn1c(SC(C)C(=O)NC2CC2)nnc1-c1ccncc1` (centres undefined) gave TbPYK inhibitor 2% and SARS PLP yeast 3%.
CCCc1cc(C(=O)Nc2cccnc2Cl)no1 was read as LmPK inh -7%, TbPYK inhibitor 0%, CHX counter 55*, Shiga toxin inh 59*, NS1 inh -45% and SARS PLP yeast -18%.
Screening O=C(N/N=C/c1cccc(O)c1)NC1CCCCC1 returned LmPK inh 2%, TbPYK inhibitor -3%, CHX counter 30, Shiga toxin inh 89* and SARS PLP yeast 1%.
For CSc1nc2ccc(NC(=O)c3ccc(=O)n(C)n3)cc2s1 the results were LmPK inh inconclusive, TbPYK inhibitor -1%, CHX counter 19*, Shiga toxin inh 42*, NS1 inh -15% and SARS PLP yeast 1%.
COc1ccccc1-n1c(CCC(=O)O)ccc1-c1ccccc1 was read as LmPK inh 0%, TbPYK inhibitor 4%, CHX counter 32*, Shiga toxin inh 36*, NS1 inh 5% and SARS PLP yeast -7%.
CS(=O)(=O)c1ccc(Cl)c(NC(=O)COC(=O)c2c(Cl)cccc2Cl)c1 was read as LmPK inh 2%, TbPYK inhibitor 0%, CHX counter -3, Shiga toxin inh 20, NS1 inh -5% and SARS PLP yeast 1%.
COc1nc(-c2ccccc2)ccc1-c1noc(-c2cccnc2)n1 was read as LmPK inh -3%, TbPYK inhibitor -3%, CHX counter 8.7*, Shiga toxin inh 3, NS1 inh -10% and SARS PLP yeast 14%.
`COc1ccc(CNC(=O)/C=C/c2ccc(S(=O)(=O)NCc3ccco3)cc2)cc1OC` gave LmPK inh 1%, TbPYK inhibitor 1%, CHX counter 1, Shiga toxin inh -3, NS1 inh 0% and SARS PLP yeast -3%.
`CC(=O)Nc1ccc(S(=O)(=O)N2CCN(C(=O)c3ncoc3-c3ccc(C)cc3)CC2)cc1` gave LmPK inh 1%, TbPYK inhibitor -11%, CHX counter -1, Shiga toxin inh 12, NS1 inh -5% and SARS PLP yeast 1%.
For CCCn1nnc(NC(=O)c2cccnc2Cl)n1 the results were LmPK inh 1%, TbPYK inhibitor 1%, CHX counter -4, Shiga toxin inh -1, NS1 inh 10% and SARS PLP yeast 27%.
O=C(NCc1cccs1)c1ccc(Cn2c(SCc3cccc(F)c3)nc3cccnc32)cc1 was read as TbPYK inhibitor -5%.
O=C(C1COc2ccccc2O1)N1CCc2ccccc2C1 (centres undefined) was read as LmPK inh 4%, TbPYK inhibitor -5%, CHX counter 29*, Shiga toxin inh 60*, NS1 inh -8% and SARS PLP yeast 29%.
For Cc1cccc(C(=O)Nc2ccccc2C(=O)OCc2cc(=O)n3nc(C4CC4)sc3n2)c1 the results were TbPYK inhibitor -4%.
For Cc1ccc2nc(NC(=O)c3ccc4ncsc4c3)sc2c1 the results were LmPK inh 1%, TbPYK inhibitor 3%, CHX counter 33*, Shiga toxin inh 60*, NS1 inh 3% and SARS PLP yeast -3%.
`COc1ccccc1NC(=O)Nc1nc(C(C)(C)C)cs1` gave LmPK inh 8%, TbPYK inhibitor -7%, CHX counter 21*, Shiga toxin inh 50 and SARS PLP yeast 1%.
CCOc1cccc2sc(NN)nc12 was read as LmPK inh inconclusive, TbPYK inhibitor -12%, CHX counter 1, Shiga toxin inh -13 and SARS PLP yeast -4%.
For COc1cccc(CC(=O)OCC(=O)NC(=O)c2ccc(OC(F)F)cc2)c1 the results were TbPYK inhibitor 0% and SARS PLP yeast 1%.
Screening COc1ccc(C(=O)NC(=S)NC(C)(C)C)cc1Br returned LmPK inh -8%, TbPYK inhibitor -7%, CHX counter 21*, Shiga toxin inh 71*, NS1 inh -10% and SARS PLP yeast inconclusive.
CC#CCN1c2ccccc2[C@]23C[C@@H](C(=O)OC)N(S(=O)(=O)c4c(C)noc4C)C2=NC(C(=O)OC)=C(C(=O)OC)[C@H]13 was read as LmPK inh -5%[11.5 µM].
For CCN(CC)CCCNC(=O)c1oc2c(c1C)-c1nn(Cc3ccc(Cl)cc3)cc1CC2 the results were TbPYK inhibitor -3%.
Screening O=C(OCCn1c(=S)sc2ccccc21)c1ccccc1 returned TbPYK inhibitor -13%.
Screening S=C(NCc1cccs1)Nc1cccc2ccccc12 returned LmPK inh 0%, TbPYK inhibitor 2%, CHX counter 2, Shiga toxin inh 21, NS1 inh -6% and SARS PLP yeast 0%.
CCOc1cccc(/C=N/NC(=O)c2cc(C3CC3)[nH]n2)c1O was read as LmPK inh 2%, TbPYK inhibitor -10%, CHX counter 18*, Shiga toxin inh 2, NS1 inh -26% and SARS PLP yeast inconclusive.
Screening COc1ccc(-c2sc(Nc3ccc(F)c(F)c3F)nc2CCC(=O)NN)cc1 returned LmPK inh 2%, TbPYK inhibitor -2%, CHX counter 42*, Shiga toxin inh 100*, NS1 inh 24% and SARS PLP yeast 0%.
Screening O=C1CCc2cc(S(=O)(=O)NCc3ccccc3Cl)cc3c2N1CC3 returned TbPYK inhibitor -2% and SARS PLP yeast -2%.
